Read-out in test [1]: Interferon-gamma inducible Protein 10 (IP10), CXCL10 (gene 3627)
Nature of the test: BSK_hDFCGF_IP10: BioMAP Diversity Plus: hDFCGF Assay for Interferon-gamma inducible Protein 10 (IP10) Biomarker Activity (AID 2283053). The note with it: primary human foreskin fibroblasts; actives raise or lower the signal. In outline:
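Chemical-treated human skin fibroblasts (primary) were sampled at 24 h for IP-10 by ELISA. Both increases and decreases relative to DMSO were scored.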

Read-out in test [2]: Urokinase-type plasminogen activator receptor (uPAR), PLAUR (gene 5329)
Description: BSK_CASM3C_uPAR: BioMAP Diversity Plus: CASM3C Assay for Urokinase-type plasminogen activator receptor (uPAR) Biomarker Activity (AID 2283054).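 Further: cell-surface uPAR protein level quantified by ELISA.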 To be noted: primary human coronary artery smooth muscle cells; actives raise or lower the signal.

Read-out in test [3]: Vascular cell adhesion molecule 1 (VCAM1), VCAM1 (gene 7412)
Nature of the test: BSK_CASM3C_VCAM1: BioMAP Diversity Plus: CASM3C Assay for Vascular cell adhesion molecule 1 (VCAM1) Biomarker Activity (AID 2283055).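 Further: VCAM-1 protein level quantified by ELISA on the cells.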 The note with it: primary human coronary artery smooth muscle cells; actives raise or lower the signal.

Read-out in test [4]: Collagen III, COL3A1 (gene 1281)
Description: BSK_hDFCGF_CollagenIII: BioMAP Diversity Plus: hDFCGF Assay for Collagen III Biomarker Activity (AID 2283056). To be noted: primary human foreskin fibroblasts; actives raise or lower the signal. In short, it runs like this: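 Human foreskin primary fibroblasts were exposed to test chemicals for 24 h, after which collagen III was quantified by ELISA. Activity was fitted bidirectionally against DMSO as negative control and baseline.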

Read-out in test [5]: Epidermal growth factor receptor (EGFR), EGFR (gene 1956)
Nature of the test: BSK_hDFCGF_EGFR: BioMAP Diversity Plus: hDFCGF Assay for Epidermal growth factor receptor (EGFR) Biomarker Activity (AID 2283057). To be noted: primary human foreskin fibroblasts; actives raise or lower the signal. In outline:
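Cell-based multiplexed assay in primary human foreskin fibroblasts. EGFR is read by ELISA 24 h after treatment and compared with DMSO controls.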

Read-out in test [6]: Interleukin-8 (IL8), CXCL8 (gene 3576)
Nature of the test: BSK_hDFCGF_IL8: BioMAP Diversity Plus: hDFCGF Assay for Interleukin-8 (IL8) Biomarker Activity (AID 2283058). The note with it: primary human foreskin fibroblasts; actives raise or lower the signal. In outline: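 hDFCGF human dermal fibroblasts; 24 h chemical exposure; IL-8 by ELISA; bidirectional curve fit vs DMSO baseline; gain or loss of signal scored.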

Test [7] is described as follows: BSK_hDFCGF_Proliferation: Cell Proliferation Assessment in the BioMAP Diversity Plus: hDFCGF Assay (AID 2283059).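 Further: curves fitted for both rise and fall of signal versus DMSO baseline.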 To be noted: primary human foreskin fibroblasts. In short, it runs like this: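 Total protein read at 560 nm after 0.1% SRB staining of TCA-fixed human skin fibroblasts, […]. Activity is fitted in both directions relative to DMSO as baseline.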

Read-out in test [8]: Macrophage colony-stimulating factor (MCSF), CSF1 (gene 1435)
Nature of the test: BSK_hDFCGF_MCSF: BioMAP Diversity Plus: hDFCGF Assay for Macrophage colony-stimulating factor (MCSF) Biomarker Activity (AID 2283060). The note with it: primary human foreskin fibroblasts; actives raise or lower the signal. In outline:
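Human foreskin primary fibroblasts were treated with test chemical for 24 h, and M-CSF was then measured by ELISA. Data were fitted bidirectionally against DMSO as the negative control and activity baseline.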

Test [9] can be described thus: BSK_hDFCGF_SRB: Viability Assessment in the BioMAP Diversity Plus: hDFCGF Assay (AID 2283061).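 Further: cells exposed to compound for 24 h before the read.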 To be noted: primary human foreskin fibroblasts. In short, it runs like this: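 Human foreskin primary fibroblasts were treated with compound and assessed 24 h after dosing. Total protein was measured by sulforhodamine B staining (0.1% SRB after 10% TCA fixation, 560 nm read) as a cytotoxicity marker, with bidirectional fitting against DMSO baseline.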

Read-out in test [10]: TIMP metallopeptidase inhibitor 1 (TIMP1), TIMP1 (gene 7076)
Description: BSK_hDFCGF_TIMP1: BioMAP Diversity Plus: hDFCGF Assay for TIMP metallopeptidase inhibitor 1 (TIMP1) Biomarker Activity (AID 2283062). The note with it: primary human foreskin fibroblasts; actives raise or lower the signal. In outline: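 Primary human foreskin fibroblasts in the hDFCGF system were dosed with compound for 24 h, then TIMP-1 was measured by ELISA. Activity was fitted bidirectionally relative to DMSO control; parallel SRB staining assessed cytotoxicity.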

Read-out in test [11]: Monokine induced gamma interferon (MIG), CXCL9 (gene 4283)
Description: BSK_hDFCGF_MIG: BioMAP Diversity Plus: hDFCGF Assay for Monokine induced gamma interferon (MIG) Biomarker Activity (AID 2283063). The note with it: primary human foreskin fibroblasts; actives raise or lower the signal. In short, it runs like this: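 ELISA read-out of MIG from primary human dermal fibroblasts 24 h post-dosing. Gain or loss of signal fitted bidirectionally, DMSO as baseline.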

Read-out in test [12]: Matrix Metallopeptidase 1 (MMP1), MMP1 (gene 4312)
Description: BSK_hDFCGF_MMP1: BioMAP Diversity Plus: hDFCGF Assay for Matrix Metallopeptidase 1 (MMP1) Biomarker Activity (AID 2283064). To be noted: primary human foreskin fibroblasts; actives raise or lower the signal. In short, it runs like this:
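MMP1 levels quantified by ELISA 24 h after dosing human dermal fibroblast cultures, with parallel SRB total-protein staining for overt cytotoxicity. Data fitted in both directions against DMSO baseline.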

Read-out in test [13]: Vascular cell adhesion molecule 1 (VCAM1), VCAM1 (gene 7412)
Nature of the test: BSK_hDFCGF_VCAM1: BioMAP Diversity Plus: hDFCGF Assay for Vascular cell adhesion molecule 1 (VCAM1) Biomarker Activity (AID 2283065).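 On AC50: VCAM-1 protein level quantified by ELISA after 24 h chemical exposure.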 The note with it: primary human foreskin fibroblasts; actives raise or lower the signal. In short, it runs like this:
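Primary human foreskin fibroblasts (hDFCGF system) were dosed with chemical and VCAM-1 was measured by ELISA 24 h later. Bidirectional curve fitting used DMSO as negative control and activity baseline.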

Read-out in test [14]: Plasminogen activator inhibitor-1 (PAI1), SERPINE1 (gene 5054)
Description: BSK_hDFCGF_PAI1: BioMAP Diversity Plus: hDFCGF Assay for Plasminogen activator inhibitor-1 (PAI1) Biomarker Activity (AID 2283066). To be noted: primary human foreskin fibroblasts; actives raise or lower the signal. In outline: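 Human skin fibroblast cultures receive chemical for 24 h before PAI-1 is measured by ELISA; signal changes are fitted bidirectionally against DMSO-treated wells.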

Read-out in test [15]: Intercellular Adhesion Molecule 1 (ICAM1), ICAM1 (gene 3383)
Nature of the test: BSK_KF3CT_ICAM1: BioMAP Diversity Plus: KF3CT Assay for Intercellular Adhesion Molecule 1 (ICAM1) Biomarker Activity (AID 2283067). The note with it: primary human keratinocytes with fibroblasts; actives raise or lower the signal. In short, it runs like this:
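Human keratinocyte plus foreskin fibroblast primary co-culture was exposed to chemical for 24 h. ICAM-1 was then quantified by ELISA, and the data were fit bidirectionally against DMSO as the negative control and baseline.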

A short description of test [16]: BSK_KF3CT_SRB: Viability Assessment in the BioMAP Diversity Plus: KF3CT Assay (AID 2283069). The note with it: primary human keratinocytes with fibroblasts. In short, it runs like this:
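Cytotoxicity was gauged by SRB staining (0.1% SRB, 10% TCA fixation, 560 nm) of parallel cultures at 24 h. The cells were primary human skin keratinocytes co-cultured with fibroblasts, and activity was fitted in both directions against DMSO.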

Read-out in test [17]: Interleukin-1 alpha (IL1a), IL1A (gene 3552)
Description: BSK_KF3CT_IL1a: BioMAP Diversity Plus: KF3CT Assay for Interleukin-1 alpha (IL1a) Biomarker Activity (AID 2283070). To be noted: primary human keratinocytes with fibroblasts; actives raise or lower the signal. In short, it runs like this:
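IL-1a was detected by ELISA 24 h after chemical treatment of a co-culture of human skin keratinocytes and foreskin fibroblasts. Gain or loss of signal was fitted against the DMSO baseline.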

Read-out in test [18]: TIMP metallopeptidase inhibitor 2 (TIMP2), TIMP2 (gene 7077)
Description: BSK_KF3CT_TIMP2: BioMAP Diversity Plus: KF3CT Assay for TIMP metallopeptidase inhibitor 2 (TIMP2) Biomarker Activity (AID 2283071). To be noted: primary human keratinocytes with fibroblasts; actives raise or lower the signal. In outline: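 Measurements come from ELISA detection of TIMP-2 at 24 hours in a dosed human keratinocyte and foreskin fibroblast co-culture. DMSO serves as negative control and baseline.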

Read-out in test [19]: Transforming growth factor beta 1 (TGFb1), TGFB1 (gene 7040)
Description: BSK_KF3CT_TGFb1: BioMAP Diversity Plus: KF3CT Assay for Transforming growth factor beta 1 (TGFb1) Biomarker Activity (AID 2283072). The note with it: primary human keratinocytes with fibroblasts; actives raise or lower the signal. In short, it runs like this: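 TGF-b1 ELISA on a 24 h dosed co-culture of human keratinocytes and foreskin fibroblasts; cytotoxicity tracked in parallel cultures by SRB staining.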

Read-out in test [20]: Interferon-gamma inducible Protein 10 (IP10), CXCL10 (gene 3627)
Description: BSK_KF3CT_IP10: BioMAP Diversity Plus: KF3CT Assay for Interferon-gamma inducible Protein 10 (IP10) Biomarker Activity (AID 2283068). The note with it: primary human keratinocytes with fibroblasts; actives raise or lower the signal. In outline: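 Human keratinocyte plus foreskin fibroblast primary co-culture exposed to test chemical for 24 h; IP-10 measured by ELISA. Concentration-response fitted bidirectionally against DMSO control as baseline.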

The structures appear in SMILES notation. The source made the active and inactive calls. How the source made its calls: active means hit-call score of the fitted dose curve at least 0.9, where 1 is the maximum; inactive means score below 0.9.

For `CCCCOCCO`, the result in test [1], in test [2], in test [3], in test [4], in [5] and in test [6] was inactive. The outcome in test [7], in test [8], in test [9], in test [10], in test [11] and in [12] was inactive. Further, the outcome in test [13], in [14], in test [15], in test [16], in [17] and in test [18] was inactive. Besides, in test [19], the outcome was inactive.

`Cc1cc(C)c(O)c(C)c1`: the result in test [1], in test [2], in test [3], in test [4], in test [5] and in [6] was inactive. The outcome in [7], in test [8], in [9], in test [11], in test [12] and in [13] was inactive. Moreover, the outcome in [14], in test [15], in test [16], in test [17], in test [18] and in test [19] was inactive.

In the case of `FC(F)(I)C(F)(F)C(F)(F)C(F)(F)C(F)(F)C(F)(F)I`, the AC50 (as a rule, the midpoint of the concentration-response curve, whichever way the signal moves) in [1] was 5.72 µM (active) [middle of 5 runs]; in test [2] it was 23.7 µM (active) [middle of 5 runs]; in test [3], 19.8 µM (active) [middle of 5 runs]; in test [4] it was 4.16 µM (active) [middle of 5 runs]; in [6], 7.02 µM (active) [middle of 5 runs]; in test [7], 2.06 µM (active) [middle of 5 runs]. Moreover, the AC50 is 4.77 µM (active) [middle of 5 runs] in test [8]; 5.33 µM (active) [middle of 5 runs] in [9]; 6.07 µM (active) [middle of 5 runs] in [11]; 5.8 µM (active) [middle of 5 runs] in test [12]; 3.81 µM (active) [middle of 5 runs] in test [13]; 5.44 µM (active) [middle of 5 runs] in test [14]. Moreover, the AC50 in test [15] is 9.2 µM (active) [middle of 5 runs]; in [20], 7.76 µM (active) [middle of 5 runs]; in test [16], 8.99 µM (active) [middle of 5 runs]; in test [17], 7.77 µM (active) [middle of 5 runs]; in [18], 13.2 µM (active) [middle of 5 runs]. Further, in [5], the outcome was inactive.

As to `CCCCCCCCCCCCN1CCCC1=O`, the AC50 was 30.9 µM (active) in [1]; 14.4 µM (active) in test [4]; 34.6 µM (active) in [6]; 14.6 µM (active) in test [7]; 31 µM (active) in test [8]; 34 µM (active) in test [9]. Besides, the AC50 in [11] is 39 µM (active); in test [12], 34.8 µM (active); in [13], 33 µM (active); in [14], 30.6 µM (active); in [15], 36.8 µM (active); in test [16], 33.4 µM (active). Further, the concentration at half-maximal activity (AC50) in [17] is 35.2 µM (active); in [18] it was 31.3 µM (active); in test [19] it was 34.2 µM (active). Besides, the outcome in test [2], in test [3] and in test [5] was inactive.

As for `CN(C)C=O`, the result in test [1], in test [2], in [3], in test [4], in [5] and in test [6] was inactive. The outcome in [7], in [8], in test [9], in test [10], in test [11] and in test [12] was inactive. The result in test [13], in test [14], in test [15], in test [20], in [16] and in [17] was inactive. In addition, the result in test [18] and in [19] was inactive.

`Oc1cccc(O)c1`: the result in [1], in test [2], in test [3], in test [5], in test [6] and in test [7] was inactive. Moreover, the outcome in [8], in [9], in test [10], in [11], in test [12] and in [13] was inactive. Moreover, the result in test [14], in [15], in [20], in [16], in test [17] and in test [18] was inactive.

Source of the values: PubChem BioAssay (EPA / NIEHS).
